Experimental findings from PubChem BioAssay AID873 (PCMD, 2007) are described below.

Several values for one entry are separate records, joined by “and”; a condition that tells them apart may be missing. Identical values can stand only once. The campaign covered roughly 210,000 compounds. About 1,300 (0.62%) were called active.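 The calls were made as follows: active = inhibition of 40% or more; inactive = the rest.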 This excerpt belongs to a sample that is enriched for actives. Where a structure was tested more than once in an assay, its records may differ in their call.

Chain of Kallikrein-5 (Homo sapiens) (Q9Y337 67-293 limits assumed): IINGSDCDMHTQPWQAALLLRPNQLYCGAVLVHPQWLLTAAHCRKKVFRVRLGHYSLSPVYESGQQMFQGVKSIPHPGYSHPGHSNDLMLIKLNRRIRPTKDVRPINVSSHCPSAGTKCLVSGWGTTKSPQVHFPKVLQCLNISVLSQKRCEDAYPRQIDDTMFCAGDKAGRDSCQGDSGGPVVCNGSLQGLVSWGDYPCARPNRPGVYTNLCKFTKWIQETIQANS

This assay addresses Kallikrein-5 (Homo sapiens) (UniProt Q9Y337). In words: inhibition of kallikrein 5 (hK5) activity – biochemical, 1536-well, primary screen (AID 873).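 Also: 0% = enzyme controls without compound and 100% = no-enzyme blanks.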 As to conditions: recombinant hK5, fluorogenic AMC substrate cleavage; at 5 µM; stronger effect = higher value.
As usually defined, the inhibition is the change of the read-out against control, counted positive when it falls. Regarding `Brc1ccc2ncnc(NCc3cccnc3)c2c1`, the inhibition is -4.89% (inactive). On to `CCN1C(=O)/C(=C2/Sc3ccccc3N2CCCS(=O)(=O)O)SC1=S`, for which the inhibition was -2.57% (inactive) and 43.4% (active).

For `COC(=O)CNc1nc(Cl)nc(N2CCC(C)CC2)n1`, the inhibition is -2.61% (inactive). `O=C(OCN1C(=O)c2ccccc2C1=O)/C(=C\c1ccco1)NC(=O)c1ccccc1`: the inhibition was 41.6% (active). For the molecule `NC(=O)N1CCc2ccccc21`, the inhibition is -6.77% (inactive). To `CC12COC3(C(=O)Nc4ccc(Cl)cn4)CC1CCC32C` (stereo not drawn) belongs -6.22% (inactive); to `COc1cccc(NC(=O)c2ccc(S(=O)(=O)N(C)C)cc2)c1`, 58.8% (active).

With `Cc1nc(N)[nH]c(=O)c1Oc1cccc(C(F)(F)F)c1`, the inhibition was -0.74% (inactive).

For the molecule `CCOC(=O)c1ccc(NC(=O)Cn2cnc3cc(C)c(C)cc32)cc1`, the inhibition is 3.77% (inactive). Take `Cc1[nH]n(-c2ccccc2)c(=O)c1N=Nc1ccccc1C(=O)N1CCCCC1`: the inhibition is 3.28% (inactive). To `C/C(=N\NC(=O)c1nc(C)cc(C)n1)c1ccccc1` belongs -8.77% (inactive). To `CC(C)(C)n1nnnc1C(c1cccs1)N(Cc1cccnc1)CC1CCCO1` (stereo not drawn) belongs 45% (active); to `Cc1nc2ccccc2nc1N/N=C/c1ccc(O)cc1O`, -20.8% (inactive). To `Cc1cccc(NC(=S)Nc2ccc(Br)cc2)c1` belongs 3.76% (inactive); to `Cc1ccc(Nc2nc(Cl)c(C=O)s2)cc1`, 0.92% (inactive); to `COCCNc1nc(-c2ccccc2)nc2c1oc1ccccc12`, 1.99% (inactive).

Consider `NC(=O)Cc1ccc2sc(-c3ccccc3)nc2c1`, for which the inhibition is 29.8% (inactive).

In the case of `Cc1ccc(OCC(O)CN2CCN(CC(O)COc3ccc(C)cc3Cl)CC2)c(Cl)c1` (stereo not drawn), the inhibition was 45.3% (active).

Take `O=C(CSc1nnc(-c2cccnc2)n1Cc1ccco1)c1ccc(Cl)c(Cl)c1`: the inhibition was -11.9% (inactive). Under `CCOC(=O)CN(C)S(=O)(=O)c1ccc(-c2cc(C(=O)OC)sc2C(F)(F)F)cc1` stands 74.9% (active).

On to `CN1CCN(S(=O)(=O)c2cccc(C(=O)O)c2)CC1`, for which the inhibition is -1.38% (inactive). Under `Cc1cc(C)n(CC(C)NCc2c(C(=O)N3CCOCC3)nc3c(C)cccn23)n1` (stereo not drawn) stands 1.63% (inactive); under `COC(=O)C1=C(C)N=C2SC(C)C(=O)N2C1/C=C/c1ccccc1` (stereo not drawn), 61.9% (active); under `COc1ccc(CC2(CO)CCN(Cc3cnn(C)c3)CC2)cc1`, 5.76% (inactive). Under `Cc1cc(F)ccc1NC(=O)C(C)n1c2ccccc2c2nc(=O)cc(C)n21` (stereo not drawn) stands 0.22% (inactive); under `COc1ccc(OC)c(NC(=O)N[C@H](Cc2ccccc2)C(=O)NN)c1`, -9.7% (inactive). On to `O=C(Nc1ccc(S(=O)(=O)N2CCOCC2)cc1)c1ccc2ncsc2c1`, for which the inhibition was 6.27% (inactive). For `Cn1c2c(c(=O)n(C)c1=O)C1c3ccccc3OCC1C(C)(C)O2` (stereo not drawn), the inhibition is -2.4% (inactive). To `O=C(Nc1ccc(Br)cn1)c1ccc([N+](=O)[O-])o1` belongs -4.1% (inactive); to `COc1ccccc1C1CCN(c2ccc([N+](=O)[O-])cn2)CC1`, 0.29% (inactive). On to `C=CCn1c(CNC(=O)c2ccco2)nnc1SCC(=O)c1ccc(OC)cc1`, for which the inhibition was 1.62% (inactive). Under `O=C(Cc1ccccc1)N1N=C(c2ccncc2)CC1(O)C(F)(F)F` (stereo not drawn) stands -2.66% (inactive); under `NC(=O)c1nsc(C(=O)N(CC(=O)NCc2ccc(F)cc2)Cc2ccco2)c1N`, 69.4% (active); under `COc1cc2c(cc1OC)C(/C=C/c1ccco1)=NCC2`, 4.43% (inactive). Under `COc1ccc(-c2nn(C)c(=O)c3ccccc23)cc1CNC(=O)C1CCCCC1` stands 1.08% (inactive); under `COc1ccc(-c2noc(CSc3ccc(C)cc3)n2)cc1`, 55.4% (active); under `Cc1cccc(NC(=O)/C(=C\c2ccco2)NC(=O)c2ccccc2)c1`, -17.2% (inactive).

On to `Cc1nc(SCC(=O)N2CC(=O)Nc3ccccc32)c2c(C)c(C)sc2n1`, for which the inhibition was -0.11% (inactive).

For `CC1CN(c2nc(Nc3ccccc3)nc(N)c2[N+](=O)[O-])CC(C)O1` (stereo not drawn), the inhibition was 1.28% (inactive).

For the molecule `Cn1nccc1NS(=O)(=O)c1ccc(F)cc1`, the inhibition was 8.38% (inactive). `C/C(=N\NC(=S)NCc1ccccc1)C1CCCCC1`: the inhibition was -4.43% (inactive).

As to `Cc1cc(C(=O)NCCc2ccc(Cl)cc2)n(-c2ccccc2)n1`, the inhibition is 0.87% (inactive). With `C[C@@H](NC(=O)OC(C)(C)C)c1nnc(S(=O)(=O)Cc2ccccc2)o1`, the inhibition is -1.93% (inactive). Consider `NC(=O)Cc1ccc2c(c1)[nH]c1ccccc12`, for which the inhibition was 49.5% (active). As for `Cc1nc(N2CCCC2C(=O)O)c2oc3ccccc3c2n1` (stereo not drawn), the inhibition is -6.49% (inactive). As for `O=C(NNc1cc(Cl)cc(Cl)c1)c1c(F)cccc1Cl`, the inhibition was 1.1% (inactive). Consider `CCOc1ccccc1NC(=O)CCN1CCN(S(=O)(=O)c2ccc(OC)cc2)CC1`, for which the inhibition was 0.91% (inactive). Under `O=C(Nc1ccccc1-c1ccccc1)c1cccs1` stands 40% (active); under `CCN(CC)c1ccc(/C=N/NC(=O)c2cnccn2)c(O)c1`, -3.69% (inactive); under `C/C(Cc1ccccc1)=N\NC(=O)CNC(=O)c1ccc2c(c1)OCCO2`, -2.98% (inactive).

With `C=CCNC(=S)N/N=C/c1ccc(C)s1`, the inhibition was -12.8% (inactive). With `C=CCn1c(SCCOc2ccc(OC)cc2)nnc1C(NC(=O)c1ccc(OC)cc1)C(C)C` (stereo not drawn), the inhibition is 2.79% (inactive). As for `O=C(O)C#Cc1cccc2ccccc12`, the inhibition was 42.9% (active). To `CC(C)CCN1NC2(CCC(C)CC2)NC1=S` (stereo not drawn) belongs 0.13% (inactive). `Cc1nc(COc2cccc(Cl)c2)sc1C(=O)/C=C/N(C)C`: the inhibition is 0.93% (inactive). To `O=C(O)/C=C/c1cn(Cc2ccccc2)nc1-c1cccs1` belongs -5.27% (inactive). Consider `Cc1ccnc(N2CCCC(C(=O)Nc3cc(F)ccc3C)C2)n1` (stereo not drawn), for which the inhibition is -31.1% (inactive). Consider `CC(=O)c1cccc(NC(=O)c2ccncc2)c1`, for which the inhibition was 2.01% (inactive).

For the molecule `Cc1ccc(C(O)P(=O)(OC(C)C)c2ccc(N(C)C)cc2)cc1` (stereo not drawn), the inhibition was -0.37% (inactive). Under `COc1ccc(C(=O)Nc2cccc(S(C)(=O)=O)c2)cc1` stands 9.53% (inactive); under `COC(=O)c1oc2ccc(Br)cc2c1NC(C)=O`, 41.8% (active); under `COc1cccc(NC(=O)CS(=O)(=O)c2cn(CC(=O)N3CCOCC3)c3ccccc23)c1`, -2.04% (inactive). `Cn1c2c(c(=O)n(C)c1=O)[C@@H]1c3c(ccc4ccccc34)OC[C@@H]1CO2`: the inhibition was 21.4% (inactive).
